Screens as filed in PubChem.
Compounds with a hit are over-represented: about 5.4% of the library has one in this group of screens.
CSC inhib: cancer stem cell inhibition. cancer stem cell-like cells viability, luminescence. hit rate 1.1% among 300,000. inhibition, % at 7.5 µM; in the data active = inhibition above about 75%; inconclusive = no clear call, values can overlap the other calls; tested in HMLE shEcad cells
PP5 primary: PP5 (human) phosphatase inhibition. inhibition, % at 6.7 µM. P53041. purified PP5c, OMFP substrate fluorescence. hit rate 0.18% among 320,000;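 active = inhibition above the campaign's mean inhibition across all tested compounds plus 3 SD, cut at about 9.5% in these data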
Calb FLC: affects C. albicans growth with fluconazole; hit rate 0.57% among 300,000; AID 1979; growth inhibition, % (no concentration beside the values); C. albicans CaCi-2 (fluconazole-resistant clinical isolate) + fluconazole, Alamar Blue growth, 48 h;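 active = growth inhibition above about 58% in most replicates, limit read from the data, passing the limit was not always enough; inconclusive = exactly half the replicates above a set limit; inactive = most replicates below a set limit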;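 note: all wells also contain fluconazole at 8 µg/ml as a sub-toxic cotreatment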
PP1 counter: blocks human PP1-alpha phosphatase, a PP5 counter-screen | purified PP1alpha, OMFP fluorescence | P62136 | AID 2235 | inhibition, % at 6.7 µM | hit rate 0.9% among 320,000;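 active = inhibition above the mean inhibition of all tested compounds plus 3 SD, computed separately for each screening campaign, cut at about 15% in these data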
Target sequence (P62136 whole entry, looked up): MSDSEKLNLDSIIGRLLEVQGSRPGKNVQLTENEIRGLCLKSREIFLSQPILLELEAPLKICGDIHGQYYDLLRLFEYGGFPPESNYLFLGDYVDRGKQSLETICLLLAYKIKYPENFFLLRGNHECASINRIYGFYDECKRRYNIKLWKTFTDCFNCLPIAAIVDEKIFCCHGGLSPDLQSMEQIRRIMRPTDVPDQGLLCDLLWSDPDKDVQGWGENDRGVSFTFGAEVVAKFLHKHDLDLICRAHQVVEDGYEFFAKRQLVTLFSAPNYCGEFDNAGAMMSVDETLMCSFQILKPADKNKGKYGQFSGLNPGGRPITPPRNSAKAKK
ALR H2O2 inh: human ALR oxidase inhibition via reduced H2O2 | hit rate 3.8% among 290,000 | purified ALR, DTT oxidation, H2O2 HRP-luminol luminescence | inhibition, % (concentration not given with the values);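 active = mean replicate inhibition above about 79%, with every replicate also reaching it, limit read from the data; inconclusive = only one of the two criteria met; inactive = mean below limit and not every replicate reaching it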
Target sequence (P55789 whole entry, looked up): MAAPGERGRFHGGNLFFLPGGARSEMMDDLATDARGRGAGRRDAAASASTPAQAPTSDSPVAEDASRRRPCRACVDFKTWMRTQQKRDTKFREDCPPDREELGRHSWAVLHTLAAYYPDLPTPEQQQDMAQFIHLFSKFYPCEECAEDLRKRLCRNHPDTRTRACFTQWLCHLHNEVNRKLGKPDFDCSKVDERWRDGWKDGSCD
Hits are given with their value; n = inactive; u = inconclusive; x = no result shown.

SMILES	CSC inhib	PP5 primary	Calb FLC	PP1 counter	ALR H2O2 inh
O=C(C=C1SCCS1)/C=C/c1ccco1	n	n	n	n	u
Cc1ccc(-c2nc(CS(=O)CC(=O)NC3CCCC(C)C3C)c(C)o2)cc1 (stereo not drawn)	n	n	n	n	99
O=[N+]([O-])c1ccc(OCCCOc2cccc3cccnc23)cc1	n	n	n	n	n
CC(=O)Nc1ccc(C(=O)Nc2nc(-c3ccccn3)cs2)cc1	n	n	n	n	n
O=S(=O)(c1ccccc1)N(CC(O)Cn1c2ccccc2c2ccccc21)c1ccccc1 (stereo not drawn)	95	n	n	n	n
O=C(Cc1c[nH]c2ccccc12)NCc1cccs1	n	n	n	n	n
CC(C)Cn1c(SCC(=O)N2CCc3ccccc3C2)nc2cc(Cl)ccc2c1=O	n	n	n	n	n
NS(=O)(=O)c1ccc(NC(=O)CSc2ccccc2)cc1	n	n	n	n	n
CC(=O)Nc1ccc(SCc2c(C)noc2C)cc1	n	n	n	n	99.2
Cc1cccc2[nH]c3c(N4CC=C(c5ccc(F)cc5)CC4)ncnc3c12	78	n	n	n	n
O=C(Nc1ccc(Cl)cc1)c1nc[nH]c1C(=O)NCCCNC(=O)c1[nH]cnc1C(=O)Nc1ccc(Cl)cc1	x	x	x	x	n
O=C(Nn1c(C2CCCCC2)nc2ccccc2c1=O)c1ccc([N+](=O)[O-])cc1Cl	n	n	n	17.0	n
NNC(=O)c1ccc2c(c1)S(=O)(=O)NNC2=O	n	n	n	n	n
O=C(Nc1cccc(S(=O)(=O)N2CCCC2)c1)c1cccc(S(=O)(=O)N2CCOCC2)c1	x	n	x	n	96.7
CCOC(=O)COc1cc(-n2c(=S)[nH]c3ccccc3c2=O)c(Cl)cc1Cl	n	n	n	n	n
COc1cc(CNc2ncc(-c3ccc(Br)cc3)n2C)cc(OC)c1OC	n	n	n	n	90.7
N#C/C(=C\c1cc2c(cc1Br)OCO2)C(=O)NCC1CCCO1 (stereo not drawn)	n	n	n	n	98
O=C(Nc1cccc(Cl)c1N1CCCC1)c1ccc([N+](=O)[O-])o1	100.1	n	n	n	n
COc1ccc(/C=C/C(=O)NC(=S)NNC(=O)Cc2cccs2)cc1OC	n	n	n	n	n
COc1ccc(Nc2nc(CN3CCOCC3)nc3sc4c(c23)CCC(C)C4)cc1OC (stereo not drawn)	n	n	n	n	n
COc1ccc(OC)c(NC(=O)COC(=O)CCNc2ccccc2OC)c1	n	x	x	x	98.1
CN1C(=O)[C@H]2[C@@H](/C=C/c3ccccc3)N3C(=O)CN(CCO)C(=O)[C@@]3(C)[C@H]2C1=O	n	n	n	n	n
CCCC1=C(C(=O)OCC)C(c2ccc(N(C)C)cc2)n2ncnc2N1 (stereo not drawn)	n	n	n	n	98.5
CN1CCN(CCCNC(=O)c2ccc3c(c2)N(Cc2ccc(F)cc2)CCS3)CC1	n	n	n	n	98.9
COc1ccc(N2CCN(Cc3nc(Cc4cccc(F)c4)no3)C(C)C2)cc1 (stereo not drawn)	n	n	n	n	98.4
SMILES	CSC inhib	PP5 primary	Calb FLC	PP1 counter	ALR H2O2 inh
COc1cc(OC)c2ccc(=O)oc2c1C(CC(=O)N1CCOCC1)c1ccc(N(C)C)cc1 (stereo not drawn)	n	n	n	n	98
C[C@H]1COc2c(N3CCN(C)CC3)c(F)cc3c(=O)c(C(=O)O)cn1c23	n	n	n	n	n
OC(CN1c2ccccc2Sc2ccccc21)Cn1nnc2ccccc21 (stereo not drawn)	n	n	n	n	98
O=C(NNC1=NS(=O)(=O)c2ccccc21)c1ccc(Cl)cc1	n	n	n	n	89
CN(C)c1ccc(CC2C(=O)Nc3ccccc32)cc1 (stereo not drawn)	n	n	n	n	98.5
CCCS(=O)(=O)c1nnnn1-c1cccc(OC)c1	x	n	82	n	98
COc1ccc(OC)c(NC(=O)COC(=O)Cc2ccc(-c3ccccc3)cc2)c1	n	n	n	n	n
Fc1ccc(-c2ncc3ccccn23)cc1	n	n	n	n	x
CC(=O)NS(=O)(=O)c1cccnc1Nc1ccc(Cl)c(Cl)c1	n	n	n	n	97.9
CC1CC/C(=C\c2ccc3c(c2)OCO3)C(=O)/C1=C/c1ccc2c(c1)OCO2 (stereo not drawn)	81	n	n	17	n
O=C(N/C(=C\c1ccco1)C(=O)N1CCOCC1)c1ccco1	n	n	n	n	n
CC(C)(C)c1n[nH]c2c1CCCC2	n	n	n	n	n
S=c1[nH]ncn1/N=C/c1ccc(Br)cc1	n	n	n	n	98
O=C(c1ccc(CS(=O)Cc2ccc(Cl)cc2)o1)N1CCN(c2ccccc2F)CC1 (stereo not drawn)	n	n	n	n	n
COc1cc(SC)ccc1C(=O)Nc1c(C)cccc1C	n	n	n	n	x
O=S(=O)(Cc1ccc(Cl)cc1)N1CCN(Cc2ccccc2)CC1	n	n	125	n	n
N#Cc1ccc(Nc2ccccc2)c(N)c1	n	n	n	n	98
CN(C)c1cccc(C(=O)NNC(=S)NC2CC3CCC2C3)c1 (stereo not drawn)	n	n	n	n	85
CCn1c(C)nc2cc(C(=O)NNC(=O)c3ccc(C)cc3)ccc21	x	n	x	n	x
O=C(CSc1nc2ccccc2c(=O)n1-c1ccc(F)cc1)Nc1ccc(Cl)c(S(=O)(=O)N2CCOCC2)c1	n	n	n	n	n
CN(C)CCN1CC(O)=C(c2nc3ccccc3s2)C1=N	n	n	n	n	x
CCOC(=O)c1ccccc1NC(=O)Nc1ccc(OC)c(OC)c1	n	n	n	n	n
COC(=O)c1ccccc1NC(=O)c1ccc2c(c1)OCCO2	n	n	n	n	n
COC(=O)CNC(=O)CCc1nnc(C2(c3ccc(Cl)cc3)CCC2)o1	n	n	n	n	x
O=C(O)c1ccccc1NS(=O)(=O)c1cccc(C(F)(F)F)c1	n	n	n	n	n
SMILES	CSC inhib	PP5 primary	Calb FLC	PP1 counter	ALR H2O2 inh
CCN(CC)S(=O)(=O)c1cccc(-c2cn3cccnc3n2)c1	n	n	n	n	99
CC(C)c1ccc(CN(C(=O)c2cc3ccccc3oc2=O)C2CCS(=O)(=O)C2)cc1 (stereo not drawn)	n	n	n	n	n
CCCCCC(=O)Nc1cccc(S(=O)(=O)NC2=NCCCCC2)c1	x	n	x	n	x
Oc1cccc(/C=C/c2ccc3cccc(O)c3n2)c1	87.4	n	n	n	x
CCN(CC)CCn1nc2c3c(cccc3c1=O)-c1ccccc1-2	105	n	x	n	n
COc1ccc(NS(=O)(=O)c2ccc(N3CCOCC3)c(NC(=O)c3ccc(F)cc3)c2)cc1	n	n	n	n	n
Cc1cccc(C2CN(C)CCc3c2cc(O)c(O)c3Cl)c1 (stereo not drawn)	n	n	x	n	98
NS(=O)(=O)c1ccc(CCNC(=O)CSc2ccc3ccccc3c2)cc1	n	n	n	n	99.3
C=CCN1C(=O)c2ccc(C(=O)N(CC)CC(=O)Nc3cc(Cl)ccc3C)cc2C1=O	n	n	n	n	x
